In PubChem BioAssay (NCI) one finds growth data, which are given here for 15 compounds.

Among the test systems are DU-145 prostate; K-562 leukemia; MALME-3M melanoma; MDA-MB-231 breast; RXF 393 renal; SF-268 CNS; SF-295 CNS; SF-539 CNS; UACC-257 melanoma; M14 melanoma.
Holding throughout (experiment): NCI-60 one-dose screen, 48 h (100 = growth as untreated, 0 = no growth, -100 = all killed)
Common to all, as to settings: 10 µM unless noted

Structures are written as SMILES. Compounds without any hit were thinned out: in the full panel of roughly 83,000, 20% have a hit.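 Method: cells in 96-well plates; compound added at one concentration; 48 h incubation; percent growth measured; values under 10 scored active.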 Values without a mark were called inactive. Calls of active or inactive are those of the source.

Take `ClCC(Cl)[C@@H]1CC2C=CC1C2` (stereo not given in full): the growth in the experiment with DU-145 prostate is 113%; in the experiment on K-562 leukemia, 105%; in the experiment with MALME-3M melanoma, 102%; with MDA-MB-231 breast, 96.8%; with RXF 393 renal, 105%; in the experiment on SF-268 CNS it was 108%. Besides, the growth with SF-295 CNS is 91.3%; with SF-539 CNS, 110%; in the experiment with UACC-257 melanoma it was 105%; in the experiment with M14 melanoma, 112%.

For the compound `CC(=O)CSc1ncnc2nc[nH]c12`, the growth was 94.3% in the experiment on DU-145 prostate; 82.9% in the experiment with K-562 leukemia; 93.4% with MALME-3M melanoma; 87.5% in the experiment with MDA-MB-231 breast; 89.9% in the experiment on RXF 393 renal; 105% with SF-268 CNS. Also, the growth in the experiment with SF-295 CNS was 99.7%; with SF-539 CNS, 94.8%; in the experiment with UACC-257 melanoma, 78.3%; in the experiment on M14 melanoma, 59.2%.

`COc1nc2ccccc2s1`: the growth in the experiment on DU-145 prostate is 110%; in the experiment on K-562 leukemia, 102%; in the experiment on MALME-3M melanoma it was 111%; with MDA-MB-231 breast, 115%; with RXF 393 renal it was 118%; in the experiment with SF-268 CNS, 101%. Moreover, the growth in the experiment on SF-295 CNS was 113%; with SF-539 CNS, 90.7%; in the experiment with UACC-257 melanoma it was 84.8%; in the experiment with M14 melanoma, 93.5%.

Take `O=c1n(CC2CO2)c(=O)n(CC2CO2)n1CC1CO1` (stereo not given): the growth in the experiment with DU-145 prostate was 38.4%; in the experiment with K-562 leukemia, 57.4%; in the experiment with MALME-3M melanoma, 107%; in the experiment with MDA-MB-231 breast it was 110%; with RXF 393 renal, 80.2%; in the experiment on SF-268 CNS, 53.5%. Further, the growth was -10.3% (active) in the experiment with SF-295 CNS, 18.8% in the experiment with SF-539 CNS, 86.6% in the experiment on UACC-257 melanoma and 48.1% in the experiment on M14 melanoma.

Regarding `CCCCCC(=O)OCCC1CCCCC1`, the growth is 98.2% in the experiment on DU-145 prostate; 107% with K-562 leukemia; 84.1% in the experiment on MALME-3M melanoma; 114% with MDA-MB-231 breast; 104% in the experiment with RXF 393 renal; 93% with SF-268 CNS. Further, the growth was 108% in the experiment on SF-295 CNS, 97.8% in the experiment on SF-539 CNS, 95.9% in the experiment on UACC-257 melanoma and 94% in the experiment with M14 melanoma.

On to `OCCNc1ccccc1`, for which the growth is 103% with DU-145 prostate; 104% in the experiment on K-562 leukemia; 102% in the experiment on MALME-3M melanoma; 104% in the experiment with MDA-MB-231 breast; 109% in the experiment with RXF 393 renal; 97.2% in the experiment with SF-268 CNS. Moreover, the growth with SF-295 CNS is 108%; in the experiment on SF-539 CNS, 95.9%; in the experiment on UACC-257 melanoma, 108%; with M14 melanoma, 97.8%.

As for `Cc1ccc([N+](=O)[O-])c(C)n1`, the growth is 114% with DU-145 prostate; 114% with K-562 leukemia; 100% with MALME-3M melanoma; 117% in the experiment with MDA-MB-231 breast; 128% in the experiment with RXF 393 renal; 98.6% in the experiment with SF-268 CNS. Further, the growth in the experiment with SF-295 CNS is 97.7%; in the experiment on SF-539 CNS, 89.5%; with UACC-257 melanoma, 98.1%; in the experiment with M14 melanoma, 110%.

Regarding `NCC(O)C(O)C(O)C(O)CO` (stereo not given), the growth was 101% with DU-145 prostate; 103% in the experiment on K-562 leukemia; 90.5% in the experiment with MALME-3M melanoma; 91.9% with MDA-MB-231 breast; 109% with RXF 393 renal; 96.2% in the experiment on SF-268 CNS. Further, the growth in the experiment with SF-295 CNS was 106%; in the experiment on SF-539 CNS, 101%; in the experiment on UACC-257 melanoma, 85%; in the experiment with M14 melanoma, 93.9%.

Take `Nc1ccc2c(c1)Cc1cc(N)c(N)cc1-2`: the growth was 108% in the experiment on DU-145 prostate; 97.3% with K-562 leukemia; 95.8% with MALME-3M melanoma; 84% in the experiment with MDA-MB-231 breast; 97.3% in the experiment with RXF 393 renal; 104% with SF-268 CNS. Moreover, the growth in the experiment with SF-295 CNS was 106%; in the experiment on SF-539 CNS, 109%; in the experiment with UACC-257 melanoma, 81%; in the experiment with M14 melanoma, 102%.

With `O=C(OCC1CCCO1)c1ccc([N+](=O)[O-])cc1` (stereo not given), the growth with DU-145 prostate is 113%; in the experiment with K-562 leukemia, 111%; in the experiment on MALME-3M melanoma, 106%; in the experiment with MDA-MB-231 breast, 106%; in the experiment with RXF 393 renal, 102%; in the experiment on SF-268 CNS, 106%. Besides, the growth was 102% in the experiment with SF-295 CNS, 102% in the experiment on SF-539 CNS, 85.5% in the experiment on UACC-257 melanoma and 101% in the experiment with M14 melanoma.

With `Cc1cccc(-[n+]2noc(N)n2)c1`, the growth with DU-145 prostate was 75.4%; in the experiment with K-562 leukemia, 20.2%; in the experiment on MALME-3M melanoma, 86.4%; with MDA-MB-231 breast it was 53.7%; in the experiment on RXF 393 renal, 99.1%; in the experiment with SF-268 CNS it was 81.9%. Further, the growth in the experiment with SF-295 CNS was 84.5%; with SF-539 CNS, 91.6%; with UACC-257 melanoma it was 95.2%; in the experiment on M14 melanoma, 88.4%.

For `C=C(C)COc1ccc(C(C)(C)C)cc1`, the growth with DU-145 prostate is 107%; in the experiment with K-562 leukemia, 106%; in the experiment on MALME-3M melanoma, 116%; in the experiment on MDA-MB-231 breast it was 102%; in the experiment on RXF 393 renal, 99.5%; in the experiment with SF-268 CNS it was 99.8%. Besides, the growth in the experiment on SF-295 CNS was 101%; with SF-539 CNS it was 102%; with UACC-257 melanoma, 82.6%; with M14 melanoma, 102%.

Turning to `CCNC(=O)Oc1ccc[nH]c1=O`, the growth was 117% with DU-145 prostate; 93.4% in the experiment with K-562 leukemia; 103% in the experiment with MALME-3M melanoma; 109% with MDA-MB-231 breast; 116% with RXF 393 renal; 118% in the experiment with SF-268 CNS. The growth in the experiment with SF-295 CNS was 106%; in the experiment with SF-539 CNS, 98.2%; with UACC-257 melanoma, 97.8%; in the experiment on M14 melanoma, 102%.

Regarding `Cc1nc(O)cc(=O)[nH]1`, the growth was 113% with DU-145 prostate; 112% in the experiment on K-562 leukemia; 106% in the experiment on MALME-3M melanoma; 124% with MDA-MB-231 breast; 111% with RXF 393 renal; 105% in the experiment with SF-268 CNS. Moreover, the growth with SF-295 CNS is 118%; in the experiment on SF-539 CNS, 114%; in the experiment with UACC-257 melanoma, 92.1%; in the experiment with M14 melanoma it was 105%.

Consider `CC(C)C(=O)OCCOc1ccc(C(C)(C)C)cc1`, for which the growth was 104% in the experiment with DU-145 prostate; 103% with K-562 leukemia; 97.3% in the experiment with MALME-3M melanoma; 90.5% with MDA-MB-231 breast; 109% in the experiment with RXF 393 renal; 96.1% in the experiment on SF-268 CNS. In addition, the growth in the experiment with SF-295 CNS is 99.3%; in the experiment on SF-539 CNS it was 99.5%; with UACC-257 melanoma, 87.7%; in the experiment with M14 melanoma it was 107%.
